# Test results: ChEMBL document CHEMBL3433997, “St. Jude Leishmania screening dataset” (2016)
# Several values for one entry are separate records, joined by “and”; a condition that tells them apart may be missing. Equal values may be shown once.
# Target: Solute carrier family 2, facilitated glucose transporter member 1 (Homo sapiens) (UniProt P11166)
# Assay: ST_JUDE_LEISH: Cytotoxicity at 2uM final concentration against transgenic Leishmania Mexicana promastigotes LmGLUT1 that are glucose transport deficient and complemented with the human glucose transporter GLUT1. Activity is measured by DNA content using SYBR green in vitro
# Format: functional
# Sequence of Solute carrier family 2, facilitated glucose transporter member 1 (Homo sapiens) (P11166 whole entry): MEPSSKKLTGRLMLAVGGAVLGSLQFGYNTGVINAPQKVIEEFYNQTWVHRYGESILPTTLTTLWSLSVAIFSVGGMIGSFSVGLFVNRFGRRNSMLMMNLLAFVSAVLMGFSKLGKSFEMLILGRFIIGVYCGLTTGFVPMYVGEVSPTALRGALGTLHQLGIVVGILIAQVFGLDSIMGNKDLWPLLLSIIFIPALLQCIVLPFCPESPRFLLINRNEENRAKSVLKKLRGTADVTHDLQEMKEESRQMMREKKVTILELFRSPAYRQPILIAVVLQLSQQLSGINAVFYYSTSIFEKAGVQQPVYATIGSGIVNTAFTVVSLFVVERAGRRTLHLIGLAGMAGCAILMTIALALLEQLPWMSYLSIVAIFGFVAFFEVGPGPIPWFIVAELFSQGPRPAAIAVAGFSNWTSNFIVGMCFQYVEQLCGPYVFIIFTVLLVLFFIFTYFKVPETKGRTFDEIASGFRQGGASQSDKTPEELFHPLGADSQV
row,SMILES,inhibition [%]
1,Oc1ccccc1CN1CCC(CCOC(c2ccccc2)c2ccc(Cl)cc2)CC1 (configuration not stated),38.2
2,CN(C)CCc1c[nH]c2ccc(C(=O)Nc3ccc(-c4ccncc4)cc3)cc12,0.58
3,CCCCNC(c1ccc(Cl)cc1)C(O)c1ccc(Cl)cc1 (configuration not stated),8.3
4,CN(CC(=O)N1CCN(S(=O)(=O)c2cccc(Cl)c2)CC1CN1CCCC1)c1ccc(Cl)c(Cl)c1 (configuration not stated),0.54
5,CN(C)c1cccc(CN2CC=C(c3c[nH]c4ccc(Cl)cc34)CC2)c1,8.22
6,COC(=O)c1ccc(CC(C)NCC(O)c2cccc(Cl)c2Cl)cc1 (configuration not stated),3.29
7,O=C(NC1CCC(CN2CCC(c3c[nH]c4ccccc34)CC2)CC1)[C@H]1Cc2ccccc2CN1 (some centres not stated),1.47
8,CCN(CC)CCN1C(=O)C(O)(c2ccccc2Cl)c2c1cc(C(N)=O)cc2C(F)(F)F (configuration not stated),3.25

# Target: Hexose transporter 1 (Plasmodium falciparum) (UniProt O97467)
# Assay: ST_JUDE_LEISH: Cytotoxicity at 2uM final concentration against transgenic Leishmania Mexicana promastigotes LmPfHT that are glucose transport deficient and complemented with the Plasmodium falciparum hexose transporter. Activity is measured by DNA content using SYBR green in vitro
# Format: functional
row,SMILES,inhibition
1,COCCNCc1ccc(-c2ccc(CN(C(=O)NC3CCCCC3)C3CCN(Cc4ccccc4)CC3)cc2)cc1,2%
2,CCC1(C)CC(CCNCc2ccccc2O)(c2ccc(F)cc2)CCO1 (configuration not stated),1.85%
3,CC[C@H]1CN2CC[C@H]1C[C@@H]2[C@H](O)c1ccnc2ccc(O)cc12,-0.85%
4,O=C(C=Cc1ccccc1O)N1CCC(CN2CCC(c3c[nH]c4ccccc34)CC2)CC1,2.2%
5,COc1ccc2[nH]cc(C3CC4CCC(C3)N4CCC3CCN(C(=O)/C=C/c4ccc(Cl)c(Cl)c4)CC3)c2c1 (configuration not stated),1.01%
6,COc1cccc(O)c1CNCC(O)c1cccc(C(F)(F)F)c1 (configuration not stated),0.5%
7,CN(Cc1ccccc1)C1CCN(CCc2c[nH]c3ccc(F)cc23)CC1,5.56%
8,CCN(Cc1ccccc1)CC(O)c1ccc(Cl)c(Cl)c1 (configuration not stated),0.62%
9,CCCc1ccc2c(c1O)CCC(N(CCC)CCC)C2 (configuration not stated),2.51%
10,O=C(NC1CCC(CN2CCC(c3c[nH]c4ccccc34)CC2)CC1)c1csc(-c2cccc(Cl)c2Cl)n1 (configuration not stated),4.16%
11,N#Cc1c(Cl)cccc1Oc1ccc(S(=O)(=O)N2CCC(CN3CCC(c4c[nH]c5ccccc45)CC3)CC2)cc1,-0.14%
12,O=C(C=Cc1ccc(-c2ccccc2)cc1)NC1CCC(CN2CCC(c3c[nH]c4ccccc34)CC2)CC1 (configuration not stated),7.57% and 7.18%
13,CC(Cc1ccc(OCCCCOc2ccccc2)cc1)NCCC1CCCN1C (configuration not stated),97.7%
14,O=C(NC1CCC(CN2CCC(c3c[nH]c4ccccc34)CC2)CC1)c1cc2ccccc2s1 (configuration not stated),0.46% and 1.62%
15,O=C(/C=C/c1c(Cl)cccc1Cl)NC1CCC(CN2CCC(c3c[nH]c4ccccc34)CC2)CC1 (configuration not stated),12.9% and 2.55%
16,Cc1cccc2[nH]cc(C3CCN(CC4CCC(NC(=O)/C=C/c5ccc(Cl)c(Cl)c5)CC4)CC3)c12 (configuration not stated),6.74%
17,COC(=O)c1ccc(CC(C)NCC(O)c2cccc(I)c2)cc1 (configuration not stated),-1%
18,COCCSc1ccc(CC(C)NCC(O)c2cccc(Cl)c2)cc1 (configuration not stated),0.25%
19,CCCCn1c(C)c(C(=O)OCC)c2cc(OC(C)=O)c(Br)cc21,1.76%
20,CN1CC=C(c2c[nH]c3ccc(Sc4ccccc4)cc23)CC1,2.9%

row,SMILES,inhibition
1,NC(=O)CN1CC=C(c2c[nH]c3ccc(Br)cc23)CC1,0.93%
2,FC(F)(F)c1ccc(NC(=S)NC2CCC(CN3CCC(c4c[nH]c5ccccc45)CC3)CC2)cc1 (configuration not stated),12.7% and 6.46%
3,Cc1ccc(CC(C)(C)NCC(O)c2cccc(C(F)(F)F)c2)cc1 (configuration not stated),2.91%
4,O=C(/C=C/c1ccc(O)cc1)NC1CCC(CN2CCC(c3c[nH]c4ccccc34)CC2)CC1 (configuration not stated),-2.63%
5,Cc1[nH]c2ccccc2c1C1=CCN(CCCCC2(C)C(=O)Nc3ccccc32)CC1 (configuration not stated),2.07%
6,O=C(NC1CCC(N2CCC3(CC2)C(=O)NCN3c2ccccc2)CC1)c1cc2ccccc2[nH]1 (configuration not stated),-0.89%
7,CC[C@H]1CN2CC[C@H]1C[C@H]2[C@H](O)c1cc(-c2cccc(C)c2)nc2ccc(OC)cc12,2.64%
8,CCOC(C(=O)OCCN(C(C)C)C(C)C)(c1ccccc1)c1ccccc1,0.41%
9,OC(CNCc1ccccc1OC(F)F)c1cccc(C(F)(F)F)c1 (configuration not stated),1.17%
10,C#CCN1CCC2=C(C1)c1c(O)cc(C(C)C(C)CCc3ccc(F)cc3)cc1OC2(C)C (configuration not stated),-1.07%
11,COc1ccc(C(=O)C2CC2CN2CC=C(c3c[nH]c4cccc(Br)c34)CC2)cc1 (configuration not stated),2.54%
12,Oc1ccccc1CN1CCC(CCOC(c2ccccc2)c2ccc(Cl)cc2)CC1 (configuration not stated),23.5%
13,CN(C)CCc1c[nH]c2ccc(C(=O)Nc3ccc(-c4ccncc4)cc3)cc12,0.83%
14,CCCCNC(c1ccc(Cl)cc1)C(O)c1ccc(Cl)cc1 (configuration not stated),8.45%
15,CN(CC(=O)N1CCN(S(=O)(=O)c2cccc(Cl)c2)CC1CN1CCCC1)c1ccc(Cl)c(Cl)c1 (configuration not stated),1.78%
16,CN(C)c1cccc(CN2CC=C(c3c[nH]c4ccc(Cl)cc34)CC2)c1,6.95%
17,COC(=O)c1ccc(CC(C)NCC(O)c2cccc(Cl)c2Cl)cc1 (configuration not stated),2.6%
18,O=C(NC1CCC(CN2CCC(c3c[nH]c4ccccc34)CC2)CC1)[C@H]1Cc2ccccc2CN1 (some centres not stated),2.41%
19,CCN(CC)CCN1C(=O)C(O)(c2ccccc2Cl)c2c1cc(C(N)=O)cc2C(F)(F)F (configuration not stated),2.29%
